Reference: PubChem BioAssay (Tox21)
Inconclusive results are not listed. Active and inactive are the calls of the source. Unless noted, the call rests on the fitted dose curve; in most records, active means well fitted curve in the direction sought with a large enough effect in the repeat runs; inconclusive means weak or mixed curves; inactive means no such curve, though single readings can be large; an effect the other way counts as inactive or inconclusive.

Legend:
[1] = target: Thyrotropin receptor (Homo sapiens) (UniProt P16473); experiment: qHTS assay to identify small molecule agonists of the thyroid stimulating hormone receptor (TSHR) signaling pathway (AID 1224843; calls by dose curve; further: nearly all actives have a fitted effect of over 45% in size; further: potency means the concentration at half of the fitted maximal effect)
Chain of Thyrotropin receptor (Homo sapiens) (P16473 whole entry, looked up): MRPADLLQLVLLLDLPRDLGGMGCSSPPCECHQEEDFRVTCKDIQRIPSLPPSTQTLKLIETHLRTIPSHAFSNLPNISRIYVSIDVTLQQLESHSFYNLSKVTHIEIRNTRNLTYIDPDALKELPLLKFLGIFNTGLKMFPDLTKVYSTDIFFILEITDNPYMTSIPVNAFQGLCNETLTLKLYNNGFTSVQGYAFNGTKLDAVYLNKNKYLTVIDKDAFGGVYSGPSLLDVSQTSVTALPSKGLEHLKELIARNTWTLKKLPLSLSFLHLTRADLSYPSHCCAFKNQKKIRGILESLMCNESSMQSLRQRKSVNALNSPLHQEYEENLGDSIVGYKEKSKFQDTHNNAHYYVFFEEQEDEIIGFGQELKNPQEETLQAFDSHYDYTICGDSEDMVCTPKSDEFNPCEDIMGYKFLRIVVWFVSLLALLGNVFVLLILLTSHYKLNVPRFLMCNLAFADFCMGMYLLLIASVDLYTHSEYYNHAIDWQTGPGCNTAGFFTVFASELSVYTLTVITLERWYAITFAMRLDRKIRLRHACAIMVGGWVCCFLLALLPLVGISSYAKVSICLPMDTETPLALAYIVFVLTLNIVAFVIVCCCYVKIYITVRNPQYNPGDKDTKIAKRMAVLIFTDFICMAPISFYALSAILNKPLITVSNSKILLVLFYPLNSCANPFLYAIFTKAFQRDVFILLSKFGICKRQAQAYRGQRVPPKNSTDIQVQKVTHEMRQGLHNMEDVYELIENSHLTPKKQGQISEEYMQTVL
Method in brief: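 Compounds are titrated over 15 concentrations, in triplicate, onto TSHR-HEK293 cells seeded at 800/well. Plates sit 30 min at room temperature before cAMP-d2 and anti-cAMP cryptate are added; signal is read after a further hour.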

[2] = qHTS assay to identify small molecule agonists of the hypoxia (HIF-1) signaling pathway - cell viability counter screen (AID 1224844; calls by dose curve; further: nearly all actives have a fitted effect of over 50% in size; further: potency means the concentration at half of the fitted maximal effect)
Method in brief: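 Same wells as the HIF-1 reporter screen; ME-180 cells carrying HRE-bla, 17 hr treatment at 37C; CellTiter-Glo luminescence read after 30 min at room temperature.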

[3] = qHTS assay to identify small molecule agonists of H2AX (AID 1224845; active means well fitted activation curve with a large enough effect in the signal ratio in the repeat runs, not every such curve was filed as active; the % refers to the signal ratio)
Method in brief: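 Wild-type CHO-K1 cells plated overnight, then exposed 3 hr at 37C to compounds at 15 concentrations (0.76% DMSO). Lysed, then HTRF anti-pH2AX(S139)-cryptate/anti-H2AX-d2 detection after 24 hr at room temperature; emissions 665 and 620 nm.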

[4] = qHTS assay to identify small molecule agonists of the hypoxia (HIF-1) signaling pathway (AID 1224846; active means well fitted activation curve with a large enough effect in the signal ratio in the repeat runs, not every such curve was filed as active; the % refers to the signal ratio)
Method in brief: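 In ME-180 cells bearing an HRE-bla construct, 17 h treatment with DMSO-dissolved compounds at 37C was followed by CCF4-AM loading to quantify reporter induction.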

[5] = qHTS assay to identify small molecule agonists of H2AX - cell viability counter screen (AID 1224847; calls by dose curve; further: top concentration of the series differs between compounds; nearly all actives have a fitted effect of over 30% in size)
Method in brief: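 Cytotoxicity counter screen in wild-type CHO-K1 cells: a 3 hr compound treatment at 37C across 15 concentrations, followed by CellTiter-Glo luminescence to gauge viable cells.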

[6] = qHTS assay to identify small molecule antagonists of the estrogen related receptor (ERR) signaling pathway from Tox21 library (AID 1224848); further: nearly all actives have a fitted effect of over 50% in size; further: potency means the concentration at half of the fitted maximal effect
Method in brief: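 First, 2,000 ERR cells per well were plated and held 6 h at 37 C/5% CO2. Next, compounds in DMSO were pinned in and left 18 h at 37 C. Finally, ONE-Glo was added and luminescence read after 30 min at room temperature.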

[7] = qHTS assay to identify small molecule agonists of the estrogen related receptor (ERR) signaling pathway from Tox21 library (AID 1224849; calls by dose curve; further: nearly all actives have a fitted effect of over 15% in size); settings: ERR reporter cell line, ONE-Glo luciferase, 18 h; at 92.4 µM (top of the series) unless noted
Method in brief: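 Reporter cells (ERR, NTP source) treated with Tox21 10K compounds 18 h, 37 C. Readout: ONE-Glo luminescence, 30 min RT.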

[8] = qHTS RealTime-Glo MT Cell Viability Assay in HepG2 cells - 24 hour (AID 1224867); further: nearly all actives have a fitted effect of over 50% in size
Method in brief: (§1)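 Cells + NanoLuc/prosubstrate dispensed (600 cells/well) → 5 h at 37 C/5% CO2 → compounds in DMSO transferred → 40 h incubation at 37 C, luminescence read at 0, 8, 16, 24, 32, 40 h.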

[9] = qHTS RealTime-Glo MT Cell Viability Assay in HEK293 cells - 32 hour (AID 1224868); further: nearly all actives have a fitted effect of over 50% in size; further: potency means the concentration at half of the fitted maximal effect
Method in brief: (§2)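 Tox21 10K qHTS, HEK293, 600 cells/well, RealTime-Glo reagent co-dispensed with cells; 5 h preincubation, compound by pintool, 37 C, luminescence at 0–40 h.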

[10] = A CellTox Green Cytotoxicity Assay to monitor cytotoxicity in HEK293 cells - 0 hour (AID 1224869); further: nearly all actives have a fitted effect of over 50% in size
Method in brief: (§3)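 Homogeneous no-lysis format: HEK293 cell suspension mixed with CellTox Green reagent, seeded, incubated 5 h at 37 C/5% CO2, then dosed by pintool with compound in DMSO.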

[11] = A CellTox Green Cytotoxicity Assay to monitor cytotoxicity in HEK293 cells - 40 hour (AID 1224871); further: nearly all actives have a fitted effect of over 45% in size
Method in brief: as §3

[12] = qHTS RealTime-Glo MT Cell Viability Assay in HEK293 cells - 16 hour (AID 1224872); further: nearly all actives have a fitted effect of over 50% in size; further: potency means the concentration at half of the fitted maximal effect
Method in brief: as §2

[13] = qHTS RealTime-Glo MT Cell Viability Assay in HepG2 cells - 8 hour (AID 1224873); further: nearly all actives have a fitted effect of over 55% in size
Method in brief: (§4)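 HepG2 cells mixed with RealTime-Glo MT reagents (NanoLuc plus cell-permeant prosubstrate) were seeded at 600 cells/well, incubated 5 h at 37 C/5% CO2, then pinned with compounds in DMSO; nonlytic luminescence tracked viability during 40 h treatment.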

[14] = qHTS RealTime-Glo MT Cell Viability Assay in HEK293 cells - 40 hour (AID 1224874); settings: RealTime-Glo luminescence; max response: active compounds read low; further: nearly all actives have a fitted effect of over 50% in size; further: potency means the concentration at half of the fitted maximal effect
Method in brief: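 Measured as luminescence from the same continuously cultured HEK293 wells at successive time points (0, 8, 16, 24, 32, 40 h) after compound addition. Reagent present from seeding; dosing at 5 h; incubation 37 C.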

[15] = A CellTox Green Cytotoxicity Assay to monitor cytotoxicity in HEK293 cells - 24 hour (AID 1224875); further: nearly all actives have a fitted effect of over 45% in size
Method in brief: as §3

[16] = A CellTox Green Cytotoxicity Assay to monitor cytotoxicity in HepG2 cells - 16 hour (AID 1224876); further: nearly all actives have a fitted effect of over 45% in size
Method in brief: (§5)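 Fluorescent DNA-binding dye, 600 HepG2 cells/well, 5 h preincubation then compound in DMSO; same plates read at 0–40 h, 37 C.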

[17] = qHTS RealTime-Glo MT Cell Viability Assay in HepG2 cells - 32 hour (AID 1224877); further: nearly all actives have a fitted effect of over 55% in size
Method in brief: as §1

[18] = A CellTox Green Cytotoxicity Assay to monitor cytotoxicity in HepG2 cells - 24 hour (AID 1224878); further: nearly all actives have a fitted effect of over 45% in size
Method in brief: as §5

[19] = A CellTox Green Cytotoxicity Assay to monitor cytotoxicity in HepG2 cells - 40 hour (AID 1224879); further: nearly all actives have a fitted effect of over 40% in size
Method in brief: as §5

[20] = qHTS RealTime-Glo MT Cell Viability Assay in HepG2 cells - 40 hour (AID 1224870); further: nearly all actives have a fitted effect of over 50% in size
Method in brief: as §4
On the % scale 0 is the no-effect control and ±100 the full control effect.

CC(Cl)Cl
inactive: Potency [1] | Potency [2] | Potency [3] | outcome [4] | Potency [5] | Potency [6] | activity change, positive = activation [7] -9.34% | Potency [8] | Potency [9] | Potency [10] | Potency [11] | Potency [12] | Potency [13] | max response [14] 3.34% | Potency [15] | Potency [16] | Potency [17] | Potency [18] | Potency [19]

O=NN1CCCCCC1
inactive: Potency [1] | Potency [2] | Potency [3] | outcome [4] | Potency [5] | Potency [8] | Potency [9] | Potency [10] | Potency [20] | Potency [11] | Potency [12] | Potency [13] | max response [14] 0.127% | Potency [15] | Potency [16] | Potency [17] | Potency [18] | Potency [19]

COP(=S)(OC)Oc1ccc([N+](=O)[O-])cc1Cl
inactive: Potency [1] | Potency [2] | Potency [3] | outcome [4] | Potency [5] | activity change, positive = activation [7] -29.5% | Potency [8] | Potency [9] | Potency [10] | Potency [20] | Potency [11] | Potency [13] | max response [14] -20.6% | Potency [15] | Potency [16] | Potency [18] | Potency [19]

ClCc1cccc(Cl)c1
inactive: Potency [1] | Potency [2] | Potency [3] | outcome [4] | Potency [5] | Potency [6] | activity change, positive = activation [7] -9.7% [at 42.5 µM] | Potency [8] | Potency [9] | Potency [10] | Potency [20] | Potency [11] | Potency [12] | Potency [13] | max response [14] -0.225% | Potency [15] | Potency [16] | Potency [18] | Potency [19]

CCOS(C)(=O)=O
inactive: Potency [1] | Potency [2] | Potency [3] | outcome [4] | Potency [5] | Potency [8] | Potency [9] | Potency [10] | Potency [20] | Potency [11] | Potency [12] | Potency [13] | max response [14] -7.66% | Potency [15] | Potency [16] | Potency [17] | Potency [18] | Potency [19]

C=C(C#N)CCC#N
inactive: Potency [1] | Potency [2] | Potency [3] | outcome [4] | Potency [5] | Potency [6] | activity change, positive = activation [7] 0.822% | Potency [8] | Potency [9] | Potency [10] | Potency [20] | Potency [11] | Potency [12] | Potency [13] | max response [14] 5.63% | Potency [15] | Potency [16] | Potency [17] | Potency [18]

C[N+](C)(C)CCCl
inactive: Potency [1] | Potency [2] | Potency [3] | outcome [4] | Potency [5] | Potency [6] | activity change, positive = activation [7] 3.38% | Potency [8] | Potency [9] | Potency [10] | Potency [20] | Potency [11] | Potency [12] | Potency [13] | max response [14] 21.2% | Potency [15] | Potency [16] | Potency [18] | Potency [19]

O=C(NCc1cccnc1)Nc1ccc([N+](=O)[O-])cc1
inactive: Potency [1] | Potency [2] | Potency [3] | Potency [5] | Potency [8] | Potency [10] | Potency [20] | Potency [11] | Potency [13] | Potency [15] | Potency [16] | Potency [17] | Potency [18] | Potency [19]
active: Potency [9] 49 µM | Potency [12] 49 µM | Potency [14] 54.9 µM

Clc1cccc2ccccc12
inactive: Potency [1] | Potency [2] | Potency [3] | outcome [4] | Potency [5] | Potency [8] | Potency [9] | Potency [10] | Potency [20] | Potency [12] | Potency [13] | max response [14] -5.43% | Potency [16] | Potency [17] | Potency [18] | Potency [19]

O=C(O)C(F)(F)C(F)(F)C(F)(F)C(F)(F)C(F)(F)C(F)(F)C(F)(F)C(F)(F)C(F)(F)F
inactive: Potency [1] | Potency [3] | Potency [5] | Potency [6] | activity change, positive = activation [7] 3.44% | Potency [8] | Potency [9] | Potency [10] | Potency [11] | Potency [12] | Potency [13] | max response [14] 1.42% | Potency [15] | Potency [16] | Potency [18] | Potency [19]
active: Potency [2] 13.8 µM

Cc1ccccc1C(=O)Nc1cccc(OC(C)C)c1
inactive: Potency [1] | Potency [3] | outcome [4] | Potency [8] | Potency [10] | Potency [20] | Potency [11] | Potency [12] | Potency [13] | Potency [15] | Potency [16] | Potency [17] | Potency [18] | Potency [19]
active: Potency [2] 27.5 µM

CCN(C)N=O
inactive: Potency [1] | Potency [2] | Potency [3] | Potency [5] | Potency [8] | Potency [9] | Potency [10] | Potency [20] | Potency [11] | Potency [12] | Potency [13] | max response [14] 2.13% | Potency [15] | Potency [16] | Potency [17] | Potency [18] | Potency [19]

BrCC(Br)C1CCC(Br)C(Br)C1 (configuration not stated)
active: Potency [1] 48.3 µM
inactive: Potency [2] | Potency [3] | outcome [4] | Potency [8] | Potency [10] | Potency [20] | Potency [11] | Potency [13] | max response [14] -20.5% | Potency [15] | Potency [16] | Potency [17] | Potency [18] | Potency [19]

CCCCN=C=O
inactive: Potency [1] | Potency [2] | Potency [3] | outcome [4] | Potency [6] | activity change, positive = activation [7] 1.38% | Potency [8] | Potency [9] | Potency [10] | Potency [20] | Potency [11] | Potency [12] | Potency [13] | max response [14] 2.49% | Potency [15] | Potency [16] | Potency [18] | Potency [19]

CC(C)N(C(=O)COc1nnc(C(F)(F)F)s1)c1ccc(F)cc1
active: Potency [6] 54.5 µM | Potency [12] 34.7 µM
inactive: Potency [1] | Potency [2] | Potency [3] | outcome [4] | activity change, positive = activation [7] -34.1% | Potency [10] | Potency [11] | Potency [15] | Potency [16] | Potency [18] | Potency [19]
